Only some compounds are listed: those with a hit (about 1.7% of all), similar ones and a draw of the others.
KCNH2 WT inh: blocks the wildtype human KCNH2 potassium channel | U2OS, BacMam KCNH2, thallium flux FluxOr; hits give low values | activity change, % at 1.84 µM | actives 0.37% (n = 340,000) | AID 720551;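 active = maximum activity change below -70%; inconclusive = maximum activity change between -70% and -50%; inactive = maximum activity change above -50%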
Target sequence (Q12809 whole entry, looked up): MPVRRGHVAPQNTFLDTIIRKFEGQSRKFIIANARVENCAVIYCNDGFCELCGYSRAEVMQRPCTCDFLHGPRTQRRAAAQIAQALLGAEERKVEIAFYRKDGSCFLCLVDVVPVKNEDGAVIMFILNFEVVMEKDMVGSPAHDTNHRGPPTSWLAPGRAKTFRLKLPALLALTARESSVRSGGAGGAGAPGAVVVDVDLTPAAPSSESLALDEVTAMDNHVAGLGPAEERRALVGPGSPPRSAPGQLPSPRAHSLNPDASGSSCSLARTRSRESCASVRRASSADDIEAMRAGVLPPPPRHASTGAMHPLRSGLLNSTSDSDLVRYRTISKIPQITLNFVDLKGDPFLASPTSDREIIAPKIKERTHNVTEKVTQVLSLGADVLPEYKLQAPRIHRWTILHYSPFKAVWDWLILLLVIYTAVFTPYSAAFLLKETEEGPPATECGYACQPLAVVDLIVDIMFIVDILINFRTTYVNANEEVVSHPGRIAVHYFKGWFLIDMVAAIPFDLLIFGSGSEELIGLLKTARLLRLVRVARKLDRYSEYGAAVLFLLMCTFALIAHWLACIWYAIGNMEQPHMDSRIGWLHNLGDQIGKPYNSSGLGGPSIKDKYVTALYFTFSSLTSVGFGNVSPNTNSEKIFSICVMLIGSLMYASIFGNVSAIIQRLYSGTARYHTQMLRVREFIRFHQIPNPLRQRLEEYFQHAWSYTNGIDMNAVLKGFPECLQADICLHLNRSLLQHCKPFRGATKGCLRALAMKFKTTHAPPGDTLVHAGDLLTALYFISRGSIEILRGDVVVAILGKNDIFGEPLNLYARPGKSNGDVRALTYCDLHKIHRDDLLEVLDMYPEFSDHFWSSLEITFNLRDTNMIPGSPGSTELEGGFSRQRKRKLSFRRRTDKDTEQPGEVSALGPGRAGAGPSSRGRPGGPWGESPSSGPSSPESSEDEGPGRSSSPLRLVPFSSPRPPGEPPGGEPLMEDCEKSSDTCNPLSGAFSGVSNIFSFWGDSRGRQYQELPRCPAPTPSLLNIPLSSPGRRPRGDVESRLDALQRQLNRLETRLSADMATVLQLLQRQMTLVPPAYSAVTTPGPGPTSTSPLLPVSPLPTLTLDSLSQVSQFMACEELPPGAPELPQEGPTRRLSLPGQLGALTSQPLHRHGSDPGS
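U2OS cells transduced with wild-type KCNH2 virus are loaded with FluxOr dye for 45 min, and thallium flux is measured in kinetic reads before and after stimulation buffer. Rate constants are normalized to DMSO controls.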
Coupling enz: coupling enzyme interference in Giardia aldolase counter-screen; activity change, negative = inhibition, % at 58.2 µM, hits read low; AID 2472; coupling enzyme system counterscreen, AmpLite Red fluorescence; actives 0.67% (n = 290,000); in the data active = activity change below about -30%
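Activity here indicates interference with the coupling reaction, not aldolase inhibition. Compounds at 57.5 uM final met coupling enzymes for 10 min at RT; substrate and AmpLite Red detection followed, with a 525/598 nm fluorescence read after 20 min.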
KCNH2 3.1 block: blocks the human KCNH2 3.1 channel isoform; U2OS KCNH2 3.1, thallium flux FluxOr; hits give low values; activity change, % (tested at about 1.8 µM); actives 0.95% (n = 340,000); AID 720553;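 active = maximum activity change below -70%; inconclusive = maximum activity change from -70% to -50%; inactive = maximum activity change above -50%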;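 note: thallium influx rate constant from kinetic fluorescence after stimulation buffer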
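Thallium flux read-out: FluxOr dye with Red40 quencher in HBSS/HEPES, 45 min at RT. Rate constants from kinetic reads were normalized to positive and negative DMSO controls. Cells: U2OS virally expressing the 3.1 isoform.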
Giardia kill: Giardia lamblia killing. activity change, % at 7.66 µM, hits read low. actives 0.15% (n = 340,000). Giardia lamblia trophozoite viability; in the data active = activity change below about -80%; inconclusive = between about -30% and that limit;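 note: parasites exposed to compound for two days anaerobically before the ATP read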
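Anaerobic 48 hrs incubation at 37 deg C of 100 trophozoites/well with test compounds; ATPLite 1-Step luminescence, 15-30 min RT, reports cellular ATP as viability.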
USP1-UAF1 inh: blocks the human USP1/UAF1 deubiquitinase complex; actives 0.23% (n = 390,000); recombinant USP1/UAF1, Ub-Rhodamine cleavage fluorescence; Potency, µM (top dose mostly 57.1 µM), inactives show at the top dose activity change, negative = inhibition, most hits filed as inhibitors; active = well fitted inhibition curve with a large enough effect; inconclusive = small, poorly fitted or top-dose-only effect; inactive = no such curve, though single readings can be large or run the other way; note: potency is the fitted concentration of half-maximal effect; nearly all actives have a fitted effect of over 60% in size
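USP1/UAF1 complex (1 nM) preincubated 15 min at room temperature with compound, then Ub-Rho substrate (150 nM final) added. Kinetic fluorescence at 480/540 nm over 6 reads at 60 s intervals; 50 mM HEPES pH 7.8, 0.5 mM EDTA, 0.1 mg/ml BSA, 1 mM TCEP, 0.01% Tween-20.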
* marks the source's active call; other numbers are inactive results; i = inactive; ? = inconclusive; . = not tested or not shown. % is set by controls: 0 for no effect and ±100 for the full control effect.

SMILES	KCNH2 WT inh	Coupling enz	KCNH2 3.1 block	Giardia kill	USP1-UAF1 inh
Cc1ccsc1C1C2=C(CCCC2=O)Nc2ncnn21 (configuration not stated)	8	-30*	11	-8	-2%
CCN(CC(=O)Nc1ccc(OC)cc1)C(=O)Cc1cccs1	0	.	-152*	5	-2%
O=C1NC2(CCCCCC2)C(=O)N1Cc1ccc(F)cc1Cl	-3	2	-127*	2	-22%
COc1ccc(C)cc1NC(=O)Cn1c(=O)nc(-c2ccccc2F)c2cc(Cl)ccc21	.	.	.	.	-18%
O=[N+]([O-])c1nn(-c2ccccc2)[n+]([O-])c1N1CCN(c2ccccc2F)CC1	-11	1	-3	-89*	-6%
CCOC(=O)N1CCc2cc(OC)c(OC)c3c2c1cc1cc(OC)c(OC)cc13	5	.	-1	0	?
Cc1cnc([N+](=O)[O-])n1CCOC(=O)NC(=O)c1ccccc1	4	2	-2	?	2%
CCOC(=O)c1c(C)nc2c(c1-c1ccccc1)C(=O)c1ccccc1-2	-8	5	-30	-8	-6%
Cc1nc(CC(=O)Nc2ccc(C)c(C)c2)cs1	.	.	.	.	-8%
N#Cc1cccc(Oc2ccc(S(=O)(=O)N3CCCC3)cn2)c1	-89*	.	?	-11	-5%
CC(=O)c1csc(-c2cccc(-c3nc4ccc(Cl)cn4c3NC3CCCCC3)c2)c1	10	.	8	6	16%
O=C(COc1ccc(F)cc1)Nc1ccc(S(=O)(=O)N(Cc2ccccc2)c2ccccc2)cc1	.	.	.	.	-12%
Cc1c(Cl)cccc1NC(=O)CCN1C(=O)NC(C)(C)C1=O	-1	.	1	-5	-9%
COc1ccccc1CN1CCN(Cc2ccc3ccccc3c2)CC1	4	0	-19	0	-15%
C/C(=C\C(=S)Nc1ccccc1)Nc1cccc2ccccc12	-8	-49*	0	-4	-19%
CN1C(=O)/C(=C/C=C2/CCCN2C)N(C)C1=S	-11	-42*	.	-6	-26%
CC(Oc1cccc(Br)c1)C(=O)NNC(=O)CCS(=O)(=O)c1ccccc1 (configuration not stated)	-6	.	-102*	31	-16%
CC(=O)NN1C(=O)c2ccc3c4c(ccc(c24)C1=O)C(=O)N(NC(C)=O)C3=O	-2	-32*	-8	1	-15%
Cc1ccc(C(=O)N/C(=C\c2ccco2)C(=O)NCCCn2ccnc2)cc1C	-1	-27	-6	-9	1%
C=CCn1c(=O)[nH]c2nc3cc(N=CN(C)C)c(C)cc3nc2c1=O	8	-12	3	4	?
O=C1CC(c2ccccc2)(c2ccccc2)c2ccccc21	-95*	.	-103*	12	-15%
CCCCCN1C=CC(=C2C(=O)c3ccccc3C2=O)C=C1	-3	2	-2	-92*	-24%
CCc1ccc(NC(=O)CSc2nc(=O)n(Cc3ccco3)c3c2CCC3)cc1	.	.	.	.	-26%
CCN(CC)CCN1C(=O)/C(=C\c2ccc(Cl)c([N+](=O)[O-])c2)SC1=Nc1ccc(OC)cc1	-47	1	-99*	2	?
CCOc1ccccc1CNc1ccc(O)cc1	1	-39*	-6	-7	16µM*
SMILES	KCNH2 WT inh	Coupling enz	KCNH2 3.1 block	Giardia kill	USP1-UAF1 inh
Cn1c(-c2c(N)n(-c3ccccc3)c3nc4ccccc4nc23)nc2ccccc21	-5	3	-4	10	-4%
O=C(CN1C(=O)COc2ccc(S(=O)(=O)N3CCCC3)cc21)NC1CCCCCCC1	.	-2	.	.	.
CC1CCC(CN2C(Nc3ccccc3)=NC[C@@H]2Cc2ccccc2)CC1 (some centres not stated)	8	.	-91*	21	12%
CCOc1ccc(NC(=O)c2cnccn2)cc1	1	4	0	?	-9%
CCCC(=O)C1=C(O)C(C(=O)OC)C(C)(C)CC1=Nc1ccc(N)cc1 (configuration not stated)	-14	4	6	7	-5%
CCNC(=O)Cc1c(OC)ccc2cc(Br)ccc12	-4	-5	11	-17	-18%
O=C(N/N=C/c1ccc(N2CCCCC2)o1)c1ccccc1	-2	-21	-10	-12	-1%
CN(C)CCCOc1ccc2c(c1)Sc1ccccc1CC2=O	7	-66*	-36	?	-6%
Cn1cc(CNCc2cnc3ccccn23)c(-c2ccc(Oc3ccccc3)cc2)n1	i	0	-207*	-5	-19%
CCCN(CCC)CC(O)CN(c1ccccc1)S(=O)(=O)c1ccc(C)cc1 (configuration not stated)	-96*	3	-81*	0	-10%
Cc1ccc(S(=O)(=O)NCc2cccnc2)c(C)c1	-13	0	-71*	28	-6%
COc1ccc(NC(=O)CSc2nc(=O)n(CCN3CCOCC3)c3c2CCCC3)c(OC)c1	12	.	-120*	12	-16%
OC1OC[C@@H](O)[C@@H](O)[C@@H]1O (some centres not stated)	.	-1	.	.	.
COc1ccc2oc(=O)c(-c3cn4c(n3)sc3cc(F)ccc34)cc2c1	.	.	.	.	3%
O=C(NCc1nnc2c(C(F)(F)F)cc(Cl)cn12)c1cccnc1	33	-1	0	14	-24%
COc1ccc(C)c2sc(N(CCN(C)C)C(=O)c3ccc(S(=O)(=O)N(C)c4ccccc4)cc3)nc12	0	.	8	.	-15%
COc1cccc(CNC(=O)CCC2CCCN(C(=O)CCC(F)(F)F)C2)c1 (configuration not stated)	-9	-4	-8	25	-16%
O=C(NNS(=O)(=O)c1ccc([N+](=O)[O-])cc1)C(=O)Nc1cccc(C(=O)O)c1	-112*	-3	14	-12	-4%
COc1cccc2c1C(=O)c1c(O)c3c(c(O)c1C2=O)C[C@](O)(C(C)=O)C[C@H]3O[C@@H]1C[C@@H](N)[C@@H](O)[C@@H](C)O1	6	.	3	9	13µM*
S=C(NCCc1ccccc1)N1CCN(C23CC4CC(CC(C4)C2)C3)CC1	-6	1	-88*	1	-19%
